According to PubChem BioAssay:
The source made the active and inactive calls.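 The calls were made as follows, unless noted: active = NADPH fluorescence slope more negative than the mean of all samples by about 3 SD, 99.7% confidence; inactive = the rest.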

Legend:
[1] = inhibitors of TNFa-induced NFkB p65 translocation, primary screen, imaging, HUVEC, MLSMR starter and 10KST1 sets (AID 438;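 active = inhibition above 20% together with a positive visual image hit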;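 also: compound added about 3h40 before a 20 min TNFalpha stimulation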;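 as to inhibition: signal is the nuclear over cytoplasmic p65 intensity ratio per well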); details: HUVEC TNFa-induced p65 nuclear translocation; cell count: measured here: nuclei count (cytotoxicity indicator), at 2.08 µM; inhibition: at 2 µM, stronger effect = higher value, 0% TNFa-plus-vehicle, 100% no-TNFa wells
[2] = reduction of polyQ htt aggregates in cells – imaging, exon1htt(103Q)mCFP cells, high-content imaging, primary screen (AID 483;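 active = visual image review flags a hit and inhibition of aggregation exceeds 20%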;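 also: compound exposure lasted 3 days before fixation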;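 as to nuclei count: percent of the per-plate median nuclei count of sample wells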); details: exon1htt(103Q)mCFP cell line, aggregate imaging, at 2 µM; inhibition of aggregation: stronger effect = higher value; nuclei count: measured here: cell count, toxicity
[3] = endothelial E-selectin expression blockers – imaging, HUVEC, immunofluorescence, MLSMR starter and 10KST1 sets, primary screen (AID 487;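 active = visually confirmed hit in the image check and inhibition above 20%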;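 as to inhibition: signal is fraction of cell area covered by stained E-selectin grains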;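 as to nuclei count: 100% = median nuclei count of all wells on the same plate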); details: HUVEC TNFalpha-induced E-selectin immunofluorescence imaging, at 2 µM; inhibition: stronger effect = higher value; nuclei count: measured here: cell number, toxicity
[4] = target: Voltage-gated potassium channel subunit beta-2 (Rattus norvegicus) (UniProt P62483); assay: inhibitors of rat Kvbeta2 reductase activity – biochemical, NADPH fluorescence, primary screen (AID 622;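 active = fluorescence slope higher than the sample average by over 3 SD, cut at about -0.22 in these data, passing the limit was not always enough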;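 also: slope of raw intensity against log time taken from 70 to 1610 s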); details: recombinant KvBeta, 4-cyanobenzaldehyde reduction, at 10 µM, stronger effect = higher value
[5] = target: Voltage-gated potassium channel subunit beta-2 (Rattus norvegicus) (UniProt P62483); assay: enhancers of rat Kvbeta2 NADPH turnover – biochemical, NADPH fluorescence, primary screen (AID 623); details: Recombinant KvBeta, NADPH fluorescence decrease slope, 10 min; at 10 µM; stronger effect = lower value;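 also: fluorescence intensity change per second fitted from 20 to 320 s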
[6] = target: Alpha-2C adrenergic receptor (Homo sapiens) (UniProt P18825); assay: compounds altering alpha2C-coupled GIRK flux – cell-based, HEK293 alpha2C/GIRK1/2, thallium flux, primary screen (AID 624;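 active = fluorescence slope after compound addition differing from the mean of all screened samples at 99.7% confidence, in either direction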;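 also: slope of fluorescence ratio to pre-addition baseline per second over 15 to 24 s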); details: thallium flux BTC fluorescence, at 10 µM, actives lie on both sides
[7] = blockers of RIG-like receptor reporter activation – cell-based, Sendai virus stimulus, luciferase, 10K MLSCN set, TLR/RLR signaling modifier project, primary screen (AID 602276;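 active = inhibition at or above 50% at 10 µM; inactive = inhibition below 50%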;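 also: firefly luciferase from ISG56 promoter only with Renilla not read in this screen; 0% = Sendai virus plus DMSO and 100% = medium plus DMSO without virus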); details: HEK293 RL24 IRF3 luciferase reporter, at 10 µM, stronger effect = higher value
[8] = TLR3 IRF3 reporter activation blockers – cell-based, poly I:C stimulus, luciferase, 10K MLSCN set, primary screen (AID 602277;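 active = inhibition of the reporter signal at or above 50%; inactive = inhibition below 50%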); details: HEK293-TLR3 RL24 IRF3 luciferase reporter, at 10 µM, stronger effect = higher value

Sequence of Alpha-2C adrenergic receptor (Homo sapiens) (P18825 whole entry, looked up): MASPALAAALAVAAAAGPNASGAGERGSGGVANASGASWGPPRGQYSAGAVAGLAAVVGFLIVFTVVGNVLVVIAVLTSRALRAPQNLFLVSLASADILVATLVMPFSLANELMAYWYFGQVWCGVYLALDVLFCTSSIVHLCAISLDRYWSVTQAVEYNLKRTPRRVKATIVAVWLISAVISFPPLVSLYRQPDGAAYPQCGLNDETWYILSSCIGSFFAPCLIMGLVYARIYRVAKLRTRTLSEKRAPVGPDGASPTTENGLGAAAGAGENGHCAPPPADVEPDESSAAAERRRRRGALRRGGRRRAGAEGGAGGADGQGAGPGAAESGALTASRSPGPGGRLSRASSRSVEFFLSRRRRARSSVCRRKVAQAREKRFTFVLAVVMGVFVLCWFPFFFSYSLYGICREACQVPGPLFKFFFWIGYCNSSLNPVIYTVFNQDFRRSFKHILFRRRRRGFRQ
Sequence of Voltage-gated potassium channel subunit beta-2 (Rattus norvegicus) (P62483 whole entry, looked up): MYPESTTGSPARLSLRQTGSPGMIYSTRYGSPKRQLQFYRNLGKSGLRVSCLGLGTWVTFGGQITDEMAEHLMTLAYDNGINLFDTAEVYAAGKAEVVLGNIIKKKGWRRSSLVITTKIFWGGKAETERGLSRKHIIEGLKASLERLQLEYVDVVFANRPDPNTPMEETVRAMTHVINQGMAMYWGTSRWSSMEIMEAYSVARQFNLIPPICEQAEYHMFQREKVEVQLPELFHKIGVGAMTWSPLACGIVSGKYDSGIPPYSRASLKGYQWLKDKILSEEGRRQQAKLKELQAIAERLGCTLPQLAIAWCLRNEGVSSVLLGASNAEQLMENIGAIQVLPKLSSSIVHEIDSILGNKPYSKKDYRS

| Compound | cell count [1] | inhibition [1] | inhibition of aggregation [2] | nuclei count [2] [%] | inhibition [3] | nuclei count [3] [%] | fluorescence slope [4] | NADPH fluorescence slope [5] | slope [6] | inhibition [7] | inhibition [8] |
| --- | --- | --- | --- | --- | --- | --- | --- | --- | --- | --- | --- |
| CC1=C(C(=O)Nc2ccc(F)cc2)C(c2cccc(C)c2)n2nc(CCCO)nc2N1 (stereo not drawn) | 784 | -3.5% (inactive) | 6.5% (inactive) | 88.4 | -32.3% (inactive) | 133 | -0.405 (inactive) | -1.6e-05 (inactive) | 0.00457 (inactive) | 13.9% (inactive) | 41.1% (inactive) |
| COc1ccc(OCC(=O)N2CCN(C(=O)COc3ccc(Br)cc3)CC2)cc1 | 665 | -28.3% (inactive) | -4% (inactive) | 108 | -13.6% (inactive) | 103 | -0.486 (inactive) | -3.9e-05 (inactive) | 0.00463 (inactive) | 18% (inactive) | 20.9% (inactive) |
| CCCCCc1c(C)nc(N2CCc3ccccc32)[nH]c1=O | 398 | -2.2% (inactive) | -1.3% (inactive) | 112 | -5.8% (inactive) | 89.4 | -0.609 (inactive) | 1.7e-05 (inactive) | 0.00814 (inactive) | 13.9% (inactive) | -33.8% (inactive) |
| c1ccc(-c2oc3ncnc(NCCN4CCOCC4)c3c2-c2ccccc2)cc1 | 365 | -11.4% (inactive) | -1.8% (inactive) | 102 | -121% (inactive) | 106 | -0.512 (inactive) | -8.4e-05 (inactive) | 0.00536 (inactive) | 13.9% (inactive) | 16% (inactive) |
| Cc1ccc2c(C)nc(NC3=NCN(C(C)C)CN3)nc2c1 | 604 | 4.7% (inactive) | 5.5% (inactive) | 93.5 | -33.7% (inactive) | 125 | -0.543 (inactive) | 1.2e-05 (inactive) | 0.0049 (inactive) | 11.3% (inactive) | 14.9% (inactive) |
| O=C(Nc1ccccc1-c1ccccc1)NC1CCN(C(=O)N2CCOCC2)CC1 | 497 | 0% (inactive) | -19.4% (inactive) | 113 | 6.6% (inactive) | 96.7 | -0.5 (inactive) | -4.4e-05 (inactive) | 0.00404 (inactive) | 13.4% (inactive) | 18.7% (inactive) |
| CCOc1cccc(/C(O)=C2/C(=O)C(=O)N(CCN3CCOCC3)C2c2cccnc2)c1 (stereo not drawn) | 733 | -1.1% (inactive) | -4.6% (inactive) | 104 | -18.1% (inactive) | 97.6 | -0.421 (inactive) | -5e-05 (inactive) | 0.00281 (inactive) | 14.8% (inactive) | 28.3% (inactive) |
| C=CCn1c(=O)c2ccccc2n2c(SCC(=O)Nc3cc(C)on3)nnc12 | 469 | -22.4% (inactive) | -23.3% (inactive) | 113 | -50.6% (inactive) | 153 | -0.605 (inactive) | -4.3e-05 (inactive) | 0.00622 (inactive) | 3.33% (inactive) | 5.94% (inactive) |
| O=C(NCc1ccco1)c1cccn2c(=O)c3sccc3nc12 | 452 | -1.9% (inactive) | -0.8% (inactive) | 96 | 19.6% (inactive) | 101 | -0.112 (inactive) | -7.3e-06 (inactive) | 0.00303 (inactive) | -2.36% (inactive) | -2.82% (inactive) |
| CCOc1ccc(NC(=O)CN(c2cc(C)cc(C)c2)S(=O)(=O)c2c(C)noc2C)cc1 | 785 | -1.1% (inactive) | 23.6% (inactive) | 99.2 | -14.8% (inactive) | 105 | -0.574 (inactive) | 1.1e-05 (inactive) | 0.0058 (inactive) | 13.8% (inactive) | -22.3% (inactive) |
| CCC(c1nnnn1C(C)(C)C)N1CCN(C2CCCC2)CC1 (stereo not drawn) | 450 | 1.3% (inactive) | -7.5% (inactive) | 124 | -46.6% (inactive) | 128 | -0.634 (inactive) | -1.4e-05 (inactive) | 0.00353 (inactive) | 16.1% (inactive) | 9.37% (inactive) |
| CCCNC(=O)c1ccccc1NC(=O)CN(c1ccccc1OCC)S(C)(=O)=O | 654 | -8.2% (inactive) | -11% (inactive) | 105 | -142% (inactive) | 102 | -0.465 (inactive) | -5.5e-06 (inactive) | 0.00349 (inactive) | -1.76% (inactive) | 20.9% (inactive) |
| COc1ccc(C(=O)NCc2ccccc2OC)cc1 | 590 | -0.6% (inactive) | -15.5% (inactive) | 107 | -25.9% (inactive) | 111 | -0.47 (inactive) | -0.000293 (inactive) | 0.00583 (inactive) | -2.6% (inactive) | -7.58% (inactive) |
| Clc1ccc(C2=Nn3c(nnc3-c3n[nH]c4c3CCC4)SC2)cc1Cl | 434 | 3% (inactive) | 1.5% (inactive) | 101 | 19.9% (inactive) | 95.9 | -0.498 (inactive) | 1.2e-05 (inactive) | 0.00652 (inactive) | 29.6% (inactive) | 33% (inactive) |
| CCCCn1c(CNC(=O)CCC)nc2ccccc21 | 635 | 3.9% (inactive) | -10.7% (inactive) | 124 | -30.1% (inactive) | 116 | -0.565 (inactive) | -4.3e-05 (inactive) | 0.00641 (inactive) | 5.22% (inactive) | 31.7% (inactive) |
| Cc1cccc(NC(=O)c2cc(NC(=O)c3ccco3)ccc2Cl)n1 | 678 | -2.8% (inactive) | 16.4% (inactive) | 83.5 | 19.9% (inactive) | 98 | -0.529 (inactive) | 1.5e-06 (inactive) | 0.00521 (inactive) | 1.7% (inactive) | -7.38% (inactive) |
| O=c1[nH]c(N2CCc3ccccc32)nc2c1CCCC2 | 309 | 1.1% (inactive) | 11% (inactive) | 68.4 | 14.7% (inactive) | 82.4 | -0.507 (inactive) | -4.2e-05 (inactive) | 0.0041 (inactive) | 6.82% (inactive) | -14.4% (inactive) |
| C=CCn1c(SCC(=O)c2ccc(OC)cc2)nnc1C(C)NC(=O)c1cccs1 (stereo not drawn) | 661 | -0.6% (inactive) | 1.5% (inactive) | 127 | -44.6% (inactive) | 132 | -0.349 (inactive) | -4e-06 (inactive) | 0.00302 (inactive) | 10.6% (inactive) | 12.5% (inactive) |
| CCN=C1SC(CC(=O)Nc2ccccc2)C(=O)N1CC (stereo not drawn) | 265 | 3.4% (inactive) | 26.6% (inactive) | 92 | -95.4% (inactive) | 109 | -0.341 (inactive) | -1.1e-05 (inactive) | 0.00797 (inactive) | 8.21% (inactive) | 30% (inactive) |
| Cc1cccc(-n2c(O)c(C=Nc3ccccc3N)c(=O)[nH]c2=O)c1 | 444 | 6% (inactive) | -8.1% (inactive) | 101 | -29.2% (inactive) | 120 | -0.414 (inactive) | -0.000142 (inactive) | 0.00576 (inactive) | 13% (inactive) | 25.3% (inactive) |
| CCOC(=O)Cn1c(=O)c(-c2ccccc2N)nc2ccccc21 | 620 | -1.8% (inactive) | 2.1% (inactive) | 124 | -50.2% (inactive) | 116 | -0.542 (inactive) | -3.7e-05 (inactive) | 0.00661 (inactive) | 12.3% (inactive) | 33.1% (inactive) |
| CCOC(=O)N1CCC(c2cc(=O)n3[nH]c(C)c(-c4ccc(F)cc4)c3n2)CC1 | 743 | -13.4% (inactive) | -25.8% (inactive) | 120 | -82.2% (inactive) | 119 | -0.589 (inactive) | 1.5e-07 (inactive) | 0.00863 (inactive) | 11.5% (inactive) | 31% (inactive) |
| Cc1cccc(CCNC(=O)CCc2nc(-c3ccccc3F)no2)c1 | 357 | 2.8% (inactive) | -1.1% (inactive) | 101 | -2.7% (inactive) | 114 | -0.415 (inactive) | -2.4e-05 (inactive) | 0.00305 (inactive) | -0.595% (inactive) | 2.35% (inactive) |
| CCn1c(C(C#N)/C(=N\S(=O)(=O)c2cccs2)c2ccccc2)nc2ccccc21 (stereo not drawn) | 694 | 25.4% (active) | -17.3% (inactive) | 94.2 | -188% (inactive) | 119 | -0.493 (inactive) | -3.2e-06 (inactive) | 0.00669 (inactive) | 10.5% (inactive) | 40.9% (inactive) |
| COc1cc(OC)c(NC(=O)c2ccco2)cc1Cl | 363 | 2.2% (inactive) | 12.2% (inactive) | 110 | -1.1% (inactive) | 106 | -0.407 (inactive) | -4.6e-05 (inactive) | 0.00173 (inactive) | 21.8% (inactive) | 35% (inactive) |
| COc1ccccc1Oc1ccc(S(=O)(=O)N2CCOCC2)cc1S(=O)(=O)N1CCOCC1 | 242 | 2.9% (inactive) | 24.3% (inactive) | 106 | -142% (inactive) | 132 | -0.377 (inactive) | 5.2e-07 (inactive) | 0.00572 (inactive) | 10% (inactive) | 1.69% (inactive) |
| COCCN(Cc1cc2cc3c(cc2n2nnnc12)OCO3)C(=O)c1ccccc1F | 271 | 10.7% (inactive) | -8.2% (inactive) | 96.5 | -63.4% (inactive) | 105 | -0.352 (inactive) | -3.2e-05 (inactive) | 0.00537 (inactive) | 3.47% (inactive) | 5.93% (inactive) |
| COC(=O)[C@@H](NC(=O)NCc1ccccc1Cl)C(C)C | 732 | 8.4% (inactive) | -23.1% (inactive) | 100 | 15.5% (inactive) | 109 | -0.469 (inactive) | -2.9e-05 (inactive) | 0.00402 (inactive) | 4.11% (inactive) | 32.6% (inactive) |
